# Source: PubChem BioAssay (NCI)
# The panel holds about 83,000 compounds, 20% with a hit somewhere; the sample as a whole holds those more often.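 A percent growth of 40 corresponds to 60% growth inhibition; 0 means no net growth; -100 means all cells died. Active threshold: below 10.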 Unmarked numbers belong to inactive results. Calls of active or inactive are those of the source.
# Test system: MDA-MB-468 breast
# Experiment: NCI-60 one-dose screen, 48 h (100 = growth as untreated, 0 = no growth, -100 = all killed)
# Details: 10 µM unless noted
row,SMILES,growth
1,O=C(OCC1OC(n2cc(C(F)(F)F)c(=O)[nH]c2=O)CC1OC(=O)c1ccc([N+](=O)[O-])cc1)c1ccc([N+](=O)[O-])cc1 (stereo not given),85.3%
2,COc1ccc(Nc2nc(Nc3cc(C)[nH]n3)c3cc(OC)c(OC)cc3n2)cc1,-69.9% [20 µM] (active)
3,CCOC(=O)N1CCc2c(sc3c2C(=O)N[C@H](c2ccc(OC)cc2)N3)C1,101%
4,COc1cc(C(F)(F)F)ccc1-c1cc(-c2ccc(F)cc2)n[nH]1,75.6%
5,NS(=O)(=O)c1ccc(N2N=C(c3ccc(Br)cc3)CC2c2cn(-c3ccccc3)nc2-c2ccc(Cl)cc2)cc1 (stereo not given),112%
6,CC(=O)OC1C=CC(OC(C)=O)O1 (stereo not given),101%
7,CC[N+](CC)=c1ccc2nc3c(cc(N)c4ccccc43)oc-2c1,-5.04% (active)
8,COC(=O)c1ccc(Cn2ccc(=O)[nH]c2=O)cc1,104%
9,CN(C)c1nc(-c2ccco2)n2nc(-c3ccc(Cl)cc3)cc2n1,78.3%
10,Cc1ccc(NC(=O)c2ccc(CN3CCN(C)CC3)c(I)c2)cc1Oc1ccc(-c2[nH]nc3ncnc(N)c23)cc1,105%
11,CC1(C)c2ccccc2C(=O)C1(Br)Cc1ccccc1 (stereo not given),45.6%
12,COc1cc2nc(-c3ccc(Cl)cc3)cc(OCCCN3CCC(O)CC3)c2cc1OC,52.9%
13,N#Cc1ccccc1-c1ccc(Cn2c(-c3cscn3)nc3c(Cl)cccc32)cc1,55.7%
14,N#Cc1c(N)n2c(nc1=Nc1ccc([N+](=O)[O-])cc1)sc1cc(Cl)ccc12,79.5%
15,COc1cccc(/C=C2\SC(=Nc3ccc(NC(C)=O)cc3)NC2=O)c1OC,109%
16,O=C1CS/C(=N/c2nnc(-c3ccc(O)cc3)s2)N1,116%
17,CCN(CC)CCCC(C)Nc1c(C)cnc2cc(Cl)c(C)cc12 (stereo not given),99.7%
18,CCCCCCOc1ccc(/C=N/Nc2cc(C)nc3ccc(Cl)cc23)cc1,-56.7% (active)
19,CCc1ccc(Nc2ncnc3c2cnn3-c2cccc(Br)c2)cc1,91%
20,CNC(=O)c1cccc(Cn2nc(C)c(NC(=O)c3ccc(COc4ccc(C(F)(F)F)cc4C)cc3)c2C)c1,-6.26% (active)

row,SMILES,growth
1,C=C1CC[C@@H]2[C@](C)(COC(C)=O)[C@H](OC(C)=O)CC[C@@]2(C)[C@@H]1CC(NCc1ccc(F)cc1)C1=CCOC1=O (stereo not given in full),27.5%
2,Oc1ccc(-c2nc(-c3ccc4oc5ccc(-c6[nH]c(-c7ccc(O)cc7)nc6-c6ccccc6)cc5c4c3)c(-c3ccccc3)[nH]2)cc1,6.14% (active)
3,COc1ccc(/C=C2\CN(C(=O)C(Cl)Cl)C/C(=C\c3ccc(OC)cc3)C2=O)cc1,-27.5% (active)
4,COc1ccc2c(/C=C3/C(=O)NC(=S)NC3C)cc(=O)oc2c1 (stereo not given),90.4%
5,CCN1C(=O)N(CC)C2Nn3c(s/c(=C4\C(=O)Nc5ccccc54)c3=O)=NC21 (stereo not given),5.05% (active)
6,Cc1cc(-c2nc3ccccc3s2)ccc1NC(=O)COc1ccc(Cl)cc1,-39% (active)
7,COC(=O)CC/C(C)=N\Nc1ccc([N+](=O)[O-])cc1,71.1%
8,COc1ccc2nc3cc(Cl)ccc3c(Nc3ccc(O)cc3)c2c1,46%
9,N#Cc1nn(-c2cc(=O)[nH]c3ccc(Br)cc23)c(N)c1C#N,106%
10,ClC1=C(Cl)C(=C2C(Cl)=C(Cl)C(Cl)=C2Cl)C(Cl)=C1Cl,114%
11,O=C(Nc1ccccc1O)c1ccc(CNc2ccnc(C(F)(F)F)c2)cc1,90.7%
12,CN(C)c1ccc(Nc2c3ccccc3nc3ccccc23)cc1,-27.5% (active)
13,CCCCNC(=O)c1ccc2c(c1)nc(-c1ccccc1)n2C1CCCCC1,123%
14,Cc1ccc(-c2c3c(N)nc(-c4ccncc4)nc3nc3c2c(C)nn3-c2ccccc2)cc1,43.6%
15,O=C1/C(=N\c2cc(=O)[nH]n2S(=O)(=O)c2ccccc2)Nc2ccccc21,106%
16,COc1cc(-c2cc3cc(O)ccc3oc2=O)cc(OC)c1OC,106%
17,CCNCc1c(-c2cccc(OC(F)(F)F)c2)[nH]c2ccc(N3CCCC3)cc2c1=O,36.6%
18,O=C(O)c1cc([N+](=O)[O-])ccc1Oc1ccccc1,101%
19,COc1cc2c(c(OC)c1OC)CCC(c1cccc(NC(=O)c3cccc(Cl)c3)c1)O2 (stereo not given),60.2%
20,O=S(=O)(Cc1ccc(Cl)cc1Cl)c1ccc(Cl)cc1,-29.8% (active)
